TTR transcr act: TTR transcription activators in neuroblastoma reporter cells, primary screen, cell-based, luminescence, SH-SY5Y, TTR promoter Gaussia luciferase | activation, % at 16.7 µM | 100% = recombinant luciferase protein wells | 1.3% of 92,000 active;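 active = activation above the mean of all tested compounds plus 3 SD, cut at about 9.5% in these data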;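 also: cells exposed to compounds for one day before reading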
TTR inh HuH7: TTR promoter reporter inhibitors in hepatoma cells, counter-screen for TTR transcription activator project, cell-based, luminescence, HuH7 hepatoma; shares compounds with TTR transcr act; inhibition, % at 16.7 µM; 4% of 1,100 active; HuH7 TTR promoter-Gaussia luciferase reporter;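 active = average inhibition above the solvent-only control wells' mean plus 3 SD, cut at about 15% in these data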;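 also: inhibitors lower well luminescence so higher value means more inhibition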
TTR up confirm: TTR transcription activators, retest, confirmation, cell-based, luminescence, SH-SY5Y, triplicate. activation, % at 16.7 µM. SHSY5Y TTR promoter Gaussia luciferase; 100% = purified Lucia enzyme wells, no cells. shares compounds with TTR transcr act. 1,100 tested, under 10 active;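 active = mean activation above a set limit taken from the earlier primary screen, cut at about 11% in these data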
A number is an active result; - = inactive. Only a selection was taken, and hits are over-represented in it overall.

SMILES	TTR transcr act	others
CCOc1ccc(OCC)c(NC(=O)C2CCCN(S(=O)(=O)c3ccc(C)cc3)C2)c1 (stereo not given)	-
CCC[C@H]1[C@@H](OC(=O)NCc2ccco2)CC[C@@]23CCCN2C(=O)CCC[C@@H]13	-
c1ccc(Cn2ccc3ccc(-c4ccc5ccn(Cc6ccc(-c7ccccc7)cc6)c5c4)cc32)cc1	-
CCOC(=O)[C@]12CCCCC/C=C\1N(CCc1ccc(Cl)cc1)C(=O)[C@H]2CC(=O)NCCC(C)C	-
CC(CNCCCn1cnc2c(OCc3ccccc3)ncnc21)c1ccccc1 (stereo not given)	-
CCCCCNC(=O)C(C1CC1)n1c(=O)c(-c2ccco2)nc2ccccc21 (stereo not given)	-
CCOC(=O)C1C(=O)CC(C)(O)C(C(=O)OCC)C1c1ccc(Br)cc1 (stereo not given)	-
C[C@@H]1CN([C@@H](C)CO)C(=O)c2cccc(NC(=O)Nc3cccc4ccccc34)c2O[C@H]1CN(C)S(=O)(=O)c1ccc(Cl)cc1	-
Cc1cccc(NS(=O)(=O)c2cc(C(=O)N3CCCC3)ccc2Cl)c1	10.2	TTR inh HuH7=-;TTR up confirm=-
Cc1c(N(C)C(=O)C23CC4CC(CC(C4)C2)C3)c(=O)n(-c2ccccc2)n1C	-
O=C(NCCN1CCCC1)c1ccccc1Cl	-
CC(C)[C@H]1/C(=C/C2CC2)N2C(=O)C[C@H](c3cccc(C(F)(F)F)c3)N=C2N1Cc1ccc2c(c1)OCO2	-
CC(C)(N[C@@H](Cc1ccccc1)C(=O)NCCc1c[nH]c2ccccc12)C(=O)NC1CCCCC1	-
CCCN=C(C)C1=C(O)c2ccccc2C1=O	-
COC(=O)C1CN(Cc2ccc(OC)cc2)CCS(=O)(=O)N1Cc1cn(Cc2ccc(Cl)cc2)nn1 (stereo not given)	-
O=C1CCC[C@H]2Cc3nc4cccc(Cl)c4cc3C[C@]23CCCN13	-
COC(=O)[C@]12C[C@H](CC(=O)NCCc3ccccc3OC)C(=O)N(Cc3cccc4ccccc34)C1=C[C@H](C(C)(C)C)O[C@@H]2C	-
O=C(Nc1ccc(Br)c(C(F)(F)F)c1)[C@@H]1CC=C[C@@H]2CCN(CC3CC3)C(=O)[C@@H]21	-
Cc1cc2ccc3ccccc3c2cc1CN(C)C	-
O=C(NCc1ccco1)c1cc(-c2ccccc2)nn1CC1CC(c2cccnc2)=NO1 (stereo not given)	10.3	TTR inh HuH7=-;TTR up confirm=-
O=S1(=O)c2c(NCc3ccco3)cccc2Oc2ccccc2CN1Cc1cn(Cc2ccc(Cl)cc2)nn1	-
COc1ccc(CNC(=O)O[C@H]2CC[C@@]34CCCN3C(=O)CCC[C@H]4[C@H]2C)cc1	-
Cc1ccccc1C(=O)NC1CCCCN(Cc2cccc(Cl)c2)C1=O (stereo not given)	-
CC(C)(C)c1ccc(C(=O)Nc2cc(Cl)ccc2-c2nn[nH]n2)cc1	-
C[C@H](CO)N1C[C@H](C)[C@H](CN(C)Cc2ccc(Oc3ccccc3)cc2)Oc2ccc(NC(=O)Nc3cccc4ccccc34)cc2CC1=O	-
SMILES	TTR transcr act	others
O=C1Nc2ccccc2C1=O	-
CC(C)N(C[C@@H]1CSCCS(=O)(=O)N1)C1CCCCC1	-
CCOC(=O)[C@@H]1CSCCS(=O)(=O)N1C(=O)[C@H](Cc1ccccc1)NC(=O)OC(C)(C)C	-
COc1ccc(CC(=O)N2CCc3ccccc32)cc1	21.0	TTR inh HuH7=-;TTR up confirm=-
Cc1ccc(S(=O)(=O)NCC2CN(S(=O)(=O)c3ccc(C)cc3)c3ccccc3C(=O)N2c2ccc(F)cc2)cc1 (stereo not given)	-
COc1ccc(-n2cc(CNCCCN3CCCC3=O)c(-c3ccccc3Cl)n2)cc1	-
COc1ccc2[nH]c(C(=O)N(Cc3ccccn3)Cc3ccccn3)cc2c1	-
COC(=O)[C@]12C[C@H](CC(=O)N3CCN(C(=O)c4ccco4)CC3)C(=O)N(Cc3ccc4c(c3)OCO4)C1=C[C@H](C(C)C)O[C@@H]2C1CC1	-
CN1CCN(C(=O)c2ccc(Cl)c(S(=O)(=O)N3CCCCC3)c2)CC1	-
CCOC(=O)[C@]12CCCC=C1N(CCCOC)C(=O)[C@@H]2CC(=O)NCC1CCCCC1	-
COc1ccccc1CC(NC(C)=O)C(=O)NC1CCN(C(=O)c2ccc([N+](=O)[O-])cc2)CC1 (stereo not given)	13	TTR inh HuH7=-;TTR up confirm=-
Cc1nc(N2CCN(C(=O)C3CC3)CC2)c2c3c(sc2n1)CC(C)CC3 (stereo not given)	-
COC(=O)[C@]12C[C@H](CC(=O)N3CCN(C(=O)C4CC4)CC3)C(=O)N(CCC3=CCCCC3)C1=C[C@H](C1CCCC1)O[C@@H]2C	-
O=S(=O)(CC1NCCc2ccccc21)NCc1ccc(F)cc1 (stereo not given)	-
COc1cc(/C=N/NC(=O)COc2c(C)cc([N+](=O)[O-])cc2C)ccc1OC(=O)c1ccccc1Br	15	TTR inh HuH7=-;TTR up confirm=-
CC(=O)c1cc(-c2cccc([N+](=O)[O-])c2)c(=O)n2c1CCC2	-
Cc1ccc(NC(=O)c2ncn(CCCNCc3ccccc3)n2)cc1C	13	TTR inh HuH7=-;TTR up confirm=-
COC(=O)[C@]12C[C@H](CC(=O)NCC3CCCCC3)C(=O)N(Cc3ccccc3)C1=C[C@H](COCc1ccccc1)O[C@@H]2C	-
C[n+]1cc(C(O)(c2ccccc2)c2ccccc2)n2ccccc21	-
C=CCn1c(=O)c2c(nc3n2CC(C)CN3Cc2ccccc2)n(C)c1=O (stereo not given)	11	TTR inh HuH7=16;TTR up confirm=-
O=C(CSc1nnc(CNC(=O)c2ccccc2)o1)Nc1ccc2c(c1)OCO2	-
Cc1c(C(=O)O)cccc1-n1c(C)cc(C=O)c1C	-
Cc1ccc(CN2CCCCC(NC(=O)Nc3ccccc3F)C2=O)cc1 (stereo not given)	-
CNc1nc(N)c([N+](=O)[O-])c(Nc2ccccc2)n1	-
CC1CCN(C(=S)c2cn(Cc3cccc(F)c3)c3ccccc23)CC1	10	TTR inh HuH7=-;TTR up confirm=-
SMILES	TTR transcr act	others
CCC[C@H]1[C@@H](OC(=O)NCc2cccs2)CC[C@@]23CCCN2C(=O)CCC[C@@H]13	-
O=C(O)CCn1[nH]c(=O)ccc1=O	27	TTR inh HuH7=-;TTR up confirm=-
CC[C@@H](OP(=O)(O)[C@@H](C)N)C(=O)O	-
COc1cccc2cc(C(C)N(CCCN3CCOCC3)C(=S)Nc3c(C)cccc3C)oc12 (stereo not given)	-
CCOC(=O)C1(Cc2ccc(OC)cc2)CCN(C(=O)Cn2cnnn2)CC1	-
O=C(Cc1ccccc1)Nc1cccc(-c2nnc(-c3ccco3)o2)c1	-
CC(C)c1ccc(NC2CCCN(C(=O)CCN3CCCCC3=O)C2)cc1 (stereo not given)	-
O=C1CCC[C@H]2C[C@H](NCc3ccc(Cl)cc3)CC[C@]23CCCN13	-
C#CCN1CC(COc2ccccc2)OCCS1(=O)=O (stereo not given)	-
Cc1ccccc1C(=O)NCC(=O)NNC(=O)c1cccc(Cl)c1	19.0	TTR inh HuH7=-;TTR up confirm=-
CC1C(=O)N(Cc2cn(CCC3OCCO3)nn2)CCS(=O)(=O)N1Cc1ccc(-c2cccc(N(C)C)c2)cc1 (stereo not given)	37	TTR inh HuH7=-;TTR up confirm=-
CCCCn1c(SCC(=O)N2CCc3ccccc32)nnc1-c1ccncc1	17	TTR inh HuH7=-;TTR up confirm=-
COc1ncnc2c1ncn2CCCNCCCN1CCCC1=O	15.0	TTR inh HuH7=-;TTR up confirm=-

Compound activity (PubChem)
